Measurements published in PubChem BioAssay AID624093 (National Center for Advancing Translational Sciences (NCATS), 2012).
Results filed as inconclusive are left out. Unmarked numbers belong to inactive results. Activity calls are given as the source filed them. The call rests on the fitted dose curve; in most records, active means well fitted inhibition curve with a large enough effect; inconclusive means small, poorly fitted or top-dose-only effect; inactive means flat fitted curve, though single readings scatter.

Target: Dual specificity tyrosine-phosphorylation-regulated kinase 1A (Homo sapiens) (UniProt Q13627)
Assay: Confirmation Assay for Inhibitors of Dyrk1a (Kinase-Glo Assay): KU probe
Conditions: Kinase-Glo ATP luminescence; series mostly up to 76.9 µM; activity, negative = inhibition: at the top concentration
From the text: NIH Molecular Libraries Probe Production Centers Network [MLPCN] NIH Chemical Genomics Center [NCGC] MLSCN Grant: 1R03MH084827-01 PI Name: Tom Misteli NCGC Assay Overview: The CMGC group of protein kinases which includes CDK-like kinases (Clk) and Dyks are essential kinases found in all eukaryotes. Clks have been implicated to play a role in the regulation of alternative splicing; while Dyrks, in particular over expression of Dyrk1A, has been linked to diseases as Down syndrome (DS; OMIM 190685) and Alzheimer disease (AD; OMIM 104300). Among the members of the CMGC group, the Clks and the Dyrks are very closely related therefore to determine validity and selectivity of an active compound observed in the CLK4 qHTS screen (AID:1770), a bioluminescent counter-screen against Dyrk1A was developed. In addition, potent and selective compounds against Dyrk1A were identified to further assess the role of this enzyme in DS and AD. Dyrk1A (Invitrogen, cat # PV3785) was assayed using ATP and DYRKtide (AnaSpec, cat# 62698) as substrates. Promega Kinase-Glo (cat# V6712) technology was used to detect the residual ATP following kinetic reaction. The Kinase-Glo Plus contains Ultra-Glo [5] luciferase and D-luciferin which generates a bioluminescence signal from the remaining ATP. No enzyme and harmine (Sigma, cat # 286044-1G), a compound shown to inhibit Dyrks were used as a positive control; while DMSO treatment was used as a negative control.
NCGC Assay Protocol Summary: Two uL/well of substrate solution (8uM Dyrktide, 2uM ATP, 25mM Tris-HCl pH 7.5, 10mM MgCl2 , 0.5mM EGTA, 5mM cystein, 0.01% Triton X-100 final concentration) was dispensed into 1536-well assay plates (Greiner, solid white, medium-binding plates) with Aurora Discovery BioRAPTR Flying Reagent Dispenser (FRD, Beckton-Dickenson). Compound solution (23 nL) was transferred to the assay plate using Kalypsys pin tool equipped with a 1536-pin tool. One uL/well enzyme solution (5nM Dyrk1A, 25mM Tris-HCl pH7.5, 10mM MgCl2, 0.5mM EGTA, 5mM cystein, 0.01% Triton X-100 final concentration) was then added using FRD yielding a total kinase reaction volume of 3uL/well. After 2 hours of room temperature incubation, 3uL Kinase-Glo detection reagent was added for a final assay volume of 6uL/well. The plates were spun for 30 seconds (1000 rpm) and incubated at ambient temperature for 2 minutes followed by a luminescence read using Perkin Elmer ViewLux plate reader at 3 seconds exposure time and 2x binning.

Compound	Potency	activity, negative = inhibition [%]
c1cc(-c2ccoc2)nc(-c2ccc3c(c2)OCO3)n1	29200 nM (active)	
c1cncc(CNc2ccnc(-c3cccc4ccccc34)n2)c1	41200 nM (active)	
COc1ccc(-c2ncccn2)cc1		-16.1
Clc1ccc(CNc2nccc(-c3ccc4[nH]ncc4c3)n2)cc1Cl	328 nM (active)	
c1nc(NC[C@@H]2CCCO2)c2cc(-c3ccc4c(c3)OCO4)ccc2n1	130 nM (active)	
CC(C)(C)CNc1ncnc2ccc(-c3ccc(C(=O)O)o3)cc12	2320 nM (active)	
c1cncc(CNc2cc(-c3ccc4c(c3)OCO4)ncn2)c1	16400 nM (active)	
Clc1ccc(CNc2nccc(-c3ccc4c(c3)OCO4)n2)cc1Cl	164 nM (active)	
c1ccc(CNc2ccnc(-c3ccc4c(c3)OCO4)n2)cc1	26000 nM (active)	
Clc1ccc(CNc2ccnc(-c3ccc4c(c3)OCO4)n2)cc1Cl		-10.7
c1cncc(CNc2ccnc(-c3ccc4ccccc4c3)n2)c1	14600 nM (active)	
COc1ccc(-c2nccc(NCc3ccc(Cl)cc3)n2)cc1		-9.84
c1nc(NCC2CCCOC2)c2cc(-c3ccc4c(c3)OCO4)ccc2n1 (stereo not given)	116 nM (active)	
N#Cc1cccc(-c2ncccn2)c1		-13.2
c1cncc(CNc2nccc(-c3ccc4c(c3)OCO4)n2)c1	36.8 nM (active)	
c1nc(NCC2CCOC2)c2cc(-c3ccc4c(c3)OCO4)ccc2n1 (stereo not given)	92.3 nM (active)	
Brc1cc(Br)cc(CNc2ccnc(-c3ccc4c(c3)OCO4)n2)c1		-18.5
COc1ccc(-c2ccnc(NCc3ccc(Cl)cc3)n2)cc1	1840 nM (active)	
CCNC(=O)c1ccc(-c2ccc3ncnc(NCC4CCCO4)c3c2)o1 (stereo not given)	2600 nM (active)	
c1cncc(CNc2nccc(-c3ccc4[nH]ncc4c3)n2)c1	146 nM (active)	

Compound	Potency	activity, negative = inhibition [%]
Clc1ccc(CNc2nccc(-c3ccc4c(c3)OCCO4)n2)cc1Cl	207 nM (active)	
CN(C)c1ccc(-c2nccc(NCc3ccc(Cl)cc3)n2)cc1		-1.69
c1cc(-c2ccc3c(c2)OCO3)nc(Nc2ccc3c(c2)OCO3)n1	130 nM (active)	
CC(C)(C)CNc1ncnc2ccc(-c3ccc4c(c3)OCO4)cc12	11.6 nM (active)	
CCCNc1ncnc2ccc(-c3ccc4c(c3)OCO4)cc12	116 nM (active)	
O=C(O)c1ccc(-c2ccc3ncnc(NCc4nccs4)c3c2)o1	8230 nM (active)	
Clc1ccc(CNc2ccnc(-c3ccc4[nH]ncc4c3)n2)cc1Cl	4630 nM (active)	
COc1cccc(-c2ccnc(NCc3ccc(Cl)c(Cl)c3)n2)c1	5820 nM (active)	
O=c1cnc2cnc(Nc3ccccc3)nc2n1CCc1ccccc1	292 nM (active)	
Clc1ccc(CNc2nccc(-c3ccc4cn[nH]c4c3)n2)cc1Cl	412 nM (active)	
Clc1ccc(CNc2ccnc(-c3ccc4c(c3)OCO4)n2)cc1		-15.5
FC(F)(F)c1cc(Br)cc(Nc2nccc(-c3ccc4c(c3)OCO4)n2)c1	519 nM (active)	
Clc1ccc(CNc2ncncc2-c2ccc3c(c2)OCO3)cc1Cl	4120 nM (active)	
c1cc(-c2ccoc2)nc(-c2ccoc2)n1	20700 nM (active)	
c1nc(NCC2CCCC2)c2cc(-c3ccc4c(c3)OCO4)ccc2n1	65.4 nM (active)	
COc1cccc(-c2ccnc(NCc3ccc(Cl)cc3)n2)c1	7330 nM (active)	
c1nc(NCCC2CCCO2)c2cc(-c3ccc4c(c3)OCO4)ccc2n1 (stereo not given)	164 nM (active)	
Cc1noc(C)c1-c1ncccn1		-1.99
Cc1csc(CNc2ncnc3ccc(-c4ccc(CO)o4)cc23)n1	10400 nM (active)	
COc1ccc(-c2nccc(NCc3ccc(C)cc3)n2)cc1		-10.8
